Data from the supplement of paper PMC11150407.
The campaign covered roughly 2,100 compounds. About 180 (8.6%) showed an effect of 50% or more. Only a selection was taken, and strong results are over-represented in it overall.

tested on: MOLM1 and UCSD/AML1 (averaged); experiment: cell viability relative to DMSO control (POC); higher = less growth inhibition; conditions: 1 µM; 72 h
Description: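 Primary viability screen in the 3q26 EVI1-high AML cell lines MOLM1 and UCSD/AML1 (1.5e3 cells/well, 384-well), compounds at 1 uM for 72 h. ATP CellTiter-Glo read-out given as percent of viable cells over DMSO control (POC), averaged over duplicates. DMSO was the negative control and 5 uM etoposide the positive control. This mapping covers the MicroSource Spectrum and Selleck anticancer libraries (drug names).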

Structure (SMILES)	cell viability
NCC(=O)c1ccccc1	130%
CN(C)C(=S)SSC(=S)N(C)C	1.29%
CC(=O)C1CCC2C3CCC4C[C@H](O)CCC4(C)C3C[C@H](O)C12C (stereo partly drawn) [DIHYDROXY (3alpha,12alpha)PREGNAN-20-ONE]	105%
Cc1ccc(O)cc1.Cc1cccc(O)c1.Cc1ccccc1O	98.6%
C[C@@H]1C[C@H](O)[C@@]2(O)[C@]13CC(=O)OC[C@@]2(C)[C@@](C)(O)C(=O)C3	92.3%
O=C(NC(=O)c1c(F)cccc1F)Nc1cc(Cl)c(OC(F)(F)C(F)C(F)(F)F)cc1Cl (stereo not drawn)	93.9%
C[C@H]1CC[C@]2(NC1)O[C@H]1C[C@H]3[C@@H]4CC[C@H]5C[C@@H](O[C@@H]6O[C@H](CO)[C@H](O[C@@H]7O[C@H](CO)[C@@H](O)[C@H](O[C@@H]8OC[C@@H](O)[C@H](O)[C@H]8O)[C@H]7O[C@@H]7O[C@H](CO)[C@@H](O)[C@H](O)[C@H]7O)[C@H](O)[C@H]6O)CC[C@]5(C)[C@H]4CC[C@]3(C)[C@H]1[C@@H]2C	65.2%
NC(=O)c1ccc(N)nc1	88%
OC[C@@H]1CCCN2CCCC[C@H]12	83%
CC[C@@H](C(=O)[C@@H](C)[C@@H](O)[C@H](C)[C@@H]1O[C@@H]([C@@H](CC)C(=O)O)CC[C@@H]1C)[C@H]1O[C@]2(C=C[C@@H](O)[C@]3(CC[C@@](C)([C@H]4CC[C@](O)(CC)[C@H](C)O4)O3)O2)[C@H](C)C[C@@H]1C [Salinomycin (Procoxacin)]	68.4%
CNc1ccc(C(=O)CC(O)CCC(C)C2OC(=O)CC(O)CC(=O)CC(O)CC(O)CC(O)CC(O)CC3(O)CC(O)C(C(=O)OC)C(CC(O[C@@H]4O[C@H](C)[C@@H](O)[C@H](N)[C@@H]4O)/C=C/C=C/C=C/C=C/C=C/C=C/C=C/C2C)O3)cc1.COC(=O)C1C(O)CC2(O)CC(O)CC(O)CC(O)CC(O)CC(=O)CC(O)CC(=O)OC(C(C)CCC(O)CC(=O)c3ccc(N)cc3)C(C)/C=C/C=C/C=C/C=C/C=C/C=C/C=C/C(O[C@@H]3O[C@H](C)[C@@H](O)[C@H](N)[C@@H]3O)CC1O2 (stereo partly drawn)	93.4%
COc1ccc(CCN2CCC(Nc3nc4ccccc4n3Cc3ccc(F)cc3)CC2)cc1	95.2%
C[C@H](N)[C@H](O)c1ccc(O)c(O)c1	105%
COC(=O)NC(=S)Nc1ccccc1NC(=S)NC(=O)OC	116%
Cc1[nH]c2ccccc2c1CN(C)C	109%
C[C@@H](CO)NC(=O)[C@@H]1C=C2c3cccc4[nH]cc(c34)C[C@H]2N(C)C1	102%
C/C=C(/C)C(=O)O[C@H]1CC[C@@]2(C)[C@@H]3CC[C@H]4[C@]5(O)C[C@H](O)[C@@]6(O)[C@@H](CN7C[C@@H](C)CC[C@H]7[C@@]6(C)O)[C@]5(O)C[C@@]42O[C@]13O	94.9%
COc1cc([C@@H]2c3cc4c(cc3[C@H](O)[C@H]3COC(=O)[C@H]23)OCO4)cc(OC)c1OC	6.17%
CNC(=O)Oc1ccc2c(c1)[C@]1(C)CCN(C)[C@@H]1N2C	106%
C[C@]12CC[C@H]3[C@@H](CCC4=CC(=O)CC[C@@]43C)[C@@H]1CC[C@@H]2O	103%
C[C@@H]1CC[C@@]2(OC1)O[C@H]1[C@@H](O)[C@H]3[C@@H]4CC[C@H]5C[C@@H](O[C@@H]6O[C@H](CO)[C@H](O[C@@H]7O[C@H](CO)[C@@H](O)[C@H](O[C@@H]8OC[C@@H](O)[C@H](O)[C@H]8O)[C@H]7O[C@@H]7O[C@H](CO)[C@H](O)[C@H](O[C@@H]8O[C@H](CO)[C@@H](O)[C@H](O)[C@H]8O)[C@H]7O)[C@H](O)[C@H]6O)[C@H](O)C[C@]5(C)[C@H]4CC[C@]3(C)[C@H]1[C@@H]2C	92.7%
CCN1C[C@]2(OC(=O)c3ccccc3NC(C)=O)CC[C@H](OC)[C@@]34[C@@H]2C[C@@H]([C@@H]13)[C@@]1(O)C[C@H](OC)[C@H]2C[C@@H]4[C@]1(O)[C@H]2OC	96.8%
CC(C)=CCCC1(C)C=Cc2c(O)c3c(c(CC=C(C)C)c2O1)OC12C(CC4CC1C(C)(C)OC2(C/C=C(/C)C(=O)O)C4O)C3=O (stereo not drawn)	94.1%

Structure (SMILES)	cell viability
CN1C[C@H](C(=O)N[C@]2(C)O[C@@]3(O)[C@@H]4CCCN4C(=O)[C@H](Cc4ccccc4)N3C2=O)C[C@@H]2c3cccc4[nH]cc(c34)C[C@H]21	112%
Oc1cc(Cl)ccc1Oc1ccc(Cl)cc1Cl	95.1%
CNC(C)[C@H](O)c1ccccc1 (stereo partly drawn)	93.6%
COC(=O)[C@@H]1C[C@H](OC(C)=O)C(=O)[C@H]2[C@@]1(C)CC[C@H]1C(=O)O[C@H](c3ccoc3)C[C@]21C	104%
C[C@]12C=CC(=O)C=C1CC[C@@H]1[C@@H]2CC[C@]2(C)C(=O)CC[C@@H]12	101%
O=C1NC(=O)C(=O)C(=O)N1	100%
c1cc2c(cc1[C@H]1OC[C@H]3[C@@H]1CO[C@H]3c1ccc3c(c1)OCO3)OCO2	84.6%
CC(=O)O[C@H]1C[C@@H](OC(C)=O)C(C)(C)C2C[C@@H](OC(C)=O)[C@]3(C)C(CC[C@@]4(C)[C@H](c5ccoc5)C(=O)[C@H]5O[C@]543)[C@]21C (stereo partly drawn)	85.4%
C[C@@H]1C[C@@H]([C@H](O)CC2CC(=O)NC(=O)C2)C(=O)[C@@H](C)C1	18.4%
CN(CC[C@H](N)CC(=O)N[C@H]1C=C[C@H](n2ccc(N)nc2=O)O[C@@H]1C(=O)O)C(=N)N	114%
N#Cc1c(Cl)c(Cl)c(Cl)c(C#N)c1Cl	1.55%
CC(=O)O[C@@H]1C[C@@]2(C)[C@H](c3ccoc3)C[C@H]3O[C@]32[C@]2(C)C(=O)C(O)=C3C(C)(C)C(=O)C=C[C@]3(C)[C@@H]12	19.3%
c1cncc([C@@H]2CCCCN2)c1	107%
C[C@@H]1O[C@@H](O[C@@H]2C=C3CC[C@@H]4[C@H](CC[C@]5(C)[C@@H](c6ccc(=O)oc6)CC[C@]45O)[C@@]3(C)CC2)[C@H](O)[C@H](O)[C@H]1O	2.01%
O=C(NC(=O)c1ccccc1Cl)Nc1ccc(OC(F)(F)F)cc1	113%
CC(=O)O[C@H]1CC[C@@]2(C)[C@H](CC[C@@H]3[C@@H]2CC[C@]2(C)[C@@H](C4=CC(=O)OC4)[C@@H](OC(C)=O)C[C@]32O)C1	2.29%
CC[C@@H](C(=O)[C@@H](C)[C@@H](O)[C@H](C)[C@@H]1O[C@@H]([C@@H](CC)C(=O)O)CC[C@@H]1C)[C@H]1O[C@]2(C=C[C@@H](O)[C@]3(CC[C@@](C)([C@H]4CC[C@](O)(CC)[C@H](C)O4)O3)O2)[C@H](C)C[C@@H]1C	20.9%
C[C@H]1O[C@H](O[C@H]2[C@H](O)[C@@H](O)[C@@H](O)[C@H](O)[C@@H]2O)[C@@H](N)C[C@@H]1NC(=N)C(=O)O	103%
CC(=O)O[C@@H]1[C@H]2CC[C@H]3[C@@](C)(O)[C@@H]4C[C@H](O)C(C)(C)[C@@]4(O)[C@H](O)C[C@@]13C[C@@]2(C)O	100%
O=C(O)COc1cc(Cl)c(Cl)cc1Cl	98.7%
C[C@H]1O[C@@H](O[C@H]2[C@@H](O)C[C@H](O[C@H]3[C@@H](O)C[C@H](O[C@H]4CC[C@@]5(C)[C@H](CC[C@@H]6[C@@H]5CC[C@]5(C)[C@@H](C7=CC(=O)OC7)[C@@H](O)C[C@]65O)C4)O[C@@H]3C)O[C@@H]2C)C[C@H](O)[C@@H]1O	3.82%
CC(C)[C@]12O[C@H]1[C@@H]1O[C@]13[C@]1(O[C@H]1C[C@H]1C4=C(CC[C@@]13C)C(=O)OC4)[C@@H]2O [Triptolide]	2.21%
C[C@@]12C(=O)OC(=O)[C@]1(C)[C@H]1CC[C@@H]2O1	101%

Structure (SMILES)	cell viability
CC(C)C[C@H](CN)CC(=O)O	67.7%
O=C1C=CC(=O)c2ccccc21	89.5%
CC(=O)CC1CCCCN1 (stereo not drawn)	102%
COc1cc2c(cc1OC)[C@@H]1C(=O)c3ccc(OC)c(CC=C(C)C)c3O[C@@H]1CO2	103%
O=c1ccc2c(O)c3ccoc3cc2o1	91.2%
C[C@]12CC[C@H]3[C@@H](CC[C@]4(O)C[C@@H](O)CC[C@]34C=O)[C@@]1(O)CC[C@@H]2C1=CC(=O)OC1	3.15%
C[C@@H]1C(=O)O[C@H]2[C@H]1CC[C@@]1(C)C=CC(=O)[C@@]3(C)O[C@@]213 [EPOXY (4,5alpha)-4,5-DIHYDROSANTONIN]	95.7%
CC(O)(CS(=O)(=O)c1ccc(F)cc1)C(=O)Nc1ccc(C#N)c(C(F)(F)F)c1 (stereo not drawn) [Bicalutamide (Casodex)]	101%
CC(=O)[C@H]1CC[C@H]2[C@@H]3CC[C@H]4C[C@H](O)CC[C@]4(C)[C@H]3CC[C@]12C	87.7%
S=C=NCc1ccccc1	95.3%
C[C@]12CC[C@H](O)C[C@H]1CC[C@@H]1[C@@H]2CC[C@]2(C)[C@@H](C3=CC(=O)OC3)[C@@H](O)C[C@]12O	99.6%
C[C@@H]1O[C@@H](O[C@H]2C[C@@H](O)[C@]3(CO)[C@H]4[C@H](O)C[C@]5(C)[C@@H](C6=CC(=O)OC6)CC[C@]5(O)[C@@H]4CC[C@]3(O)C2)[C@H](O)[C@H](O)[C@H]1O	1.94%
O=[N+]([O-])O[C@@H]1CO[C@H]2[C@@H]1OC[C@@H]2O	98.1%
CN1C[C@H](C(=O)N[C@]2(C)O[C@@]3(O)[C@@H]4CCCN4C(=O)[C@H](Cc4ccccc4)N3C2=O)C=C2c3cccc4[nH]cc(c34)C[C@H]21	48.2%
C#CCN(C)[C@H](C)Cc1ccccc1	84.3%
CC1=CC(=O)c2c(O)cccc2C1=O	74.6%
C#CCOS(=O)OC1CCCCC1Oc1ccc(C(C)(C)C)cc1 (stereo not drawn)	89.9%
COc1cc2c(cc1OC)[C@@H]1C(=O)c3ccc4oc(C(C)C)cc4c3O[C@@H]1CO2	81.7%
CC(C)(C)C(=O)C(Oc1ccc(Cl)cc1)n1cncn1 (stereo not drawn)	99.8%
CC(C)(O)[C@@H]1[C@H]2OC(=O)[C@@H]1[C@]1(O)C[C@H]3O[C@]34C(=O)O[C@H]2[C@]14C	87.8%
Cc1ncc(CNC(=O)N(CCCl)N=O)c(N)n1	111%
C[C@]12CC[C@H](O)C[C@H]1CC[C@@H]1[C@@H]2C[C@@H](O)[C@]2(C)[C@@H](C3=CC(=O)OC3)CC[C@]12O	18.7%
